Measured values as given in PubChem BioAssay AID623959 (National Center for Advancing Translational Sciences (NCATS), 2012).
In all, about 1,400 compounds went through this assay and fewer than 10 were called active. Inconclusive results (about 8%) are left out. A selection follows. A number with no mark means an inactive call. Calls come from the whole dose curve; as a rule, active = well fitted curve in the direction sought with a large enough effect; inconclusive = small, poorly fitted or top-dose-only effect, or another doubt; inactive = no such curve, though single readings can be large or run the other way.

Molecular target: Transient receptor potential cation channel subfamily V member 1 (Homo sapiens) (UniProt Q8NER1)
Assay: qHTS Assay for Compounds that Act as Potentiators of the Vanilloid Receptor 1: Hit Validation; for activity change, positive = potentiation: % of control where 0% means no effect
Conditions: TRPV1-expressing cells, Fluo-8 calcium influx, capsaicin EC20; series mostly up to 42.1 µM; activity change, positive = potentiation: at the top concentration
Text: The transient receptor potential ion channel, family V, number 1, (TRPV1) is one of the most important molecular transducers of painful stimuli and a potential target for analgesic drug development. Although recent clinical trials with orthosteric antagonists have not produced a successful drug because of a hyperthermia side effect and their tendency to block thermal noxious pain, this ion channel is undeniably well placed in the pain pathway, and the idea of blocking pain signals before they enter the CNS is an excellent concept and of proven efficacy when TRPV1 agonists are used. We propose a new approach involving allosteric modulation to impose an activity-dependent constraint within the context of inflammation and tissue damage that would alter the responsiveness of the channel in a way that an orthosteric vanilloid antagonist cannot achieve. We believe that the allosteric modulator approach has not been explored for this target. The main goal of this proposal is to identify additional, new, potent allosteric modulators of TRPV1 that can be used to investigate TRPV1 function. Our recent report provides evidence of proof of concept, but the compounds are just at the edge of utility in terms of potency. […] The question of whether they can be used as analgesic agents is complex, but if suitable compounds are identified then testing for analgesic properties will be conducted. Compounds identified as agonists were re-tested in the primary screen for hit validation. NIH Chemical Genomics Center [NCGC] NIH Molecular Libraries Probe Centers Network [MLPCN] MLPCN Grant: MH089480 Assay Submitter (PI): Michael Iadarola, National Institute of Dental and Cranofacial Research
Upon TRPV1 activation in TRPV1 cells, the channel opens and extracellular cations flow through the channel into the cytosol. A calcium binding dye (Fluo-8) becomes fluorescent when bound to calcium. This dye is pre-loaded into cells and is used as a marker for calcium influx. The amount of accumulated calcium is precisely quantified using the FDSS kinetic reader and the calcium dye. For the HTS assay, freshly prepared cells are plated at a density of 2000/well in 3 ul medium in 1536-well plates and cultured overnight at 35.5C. Cells will be loaded with 1 ul of the homogeneous calcium dye (ABD Bioquest) at room temperature for 40 to 90 minutes. Plates will be loaded into the FDSS kinetic reader and a 1 sec / cycle for 10 second baseline signal will be measured. Compound library will then be added with a pintool at 23 nl and measured kinetically for 3 minutes. This portion of the read is considered the agonist portion of the screen. Following the 3 minutes of incubation, an on board pipettor will deliver 1 ul of capsaicin for a final concentration equal to the EC20. Signal will be measured kinetically for an additional 2 minutes. This portion of the read is considered the allosteric enhancer portion of the screen. The FDSS reader has a standard filter set capable of measuring calcium bound Fluo-8 (ex=480 and em=520 nm).
Potency is the fitted concentration of half-maximal effect.

Chain of Transient receptor potential cation channel subfamily V member 1 (Homo sapiens) (Q8NER1 whole entry, looked up): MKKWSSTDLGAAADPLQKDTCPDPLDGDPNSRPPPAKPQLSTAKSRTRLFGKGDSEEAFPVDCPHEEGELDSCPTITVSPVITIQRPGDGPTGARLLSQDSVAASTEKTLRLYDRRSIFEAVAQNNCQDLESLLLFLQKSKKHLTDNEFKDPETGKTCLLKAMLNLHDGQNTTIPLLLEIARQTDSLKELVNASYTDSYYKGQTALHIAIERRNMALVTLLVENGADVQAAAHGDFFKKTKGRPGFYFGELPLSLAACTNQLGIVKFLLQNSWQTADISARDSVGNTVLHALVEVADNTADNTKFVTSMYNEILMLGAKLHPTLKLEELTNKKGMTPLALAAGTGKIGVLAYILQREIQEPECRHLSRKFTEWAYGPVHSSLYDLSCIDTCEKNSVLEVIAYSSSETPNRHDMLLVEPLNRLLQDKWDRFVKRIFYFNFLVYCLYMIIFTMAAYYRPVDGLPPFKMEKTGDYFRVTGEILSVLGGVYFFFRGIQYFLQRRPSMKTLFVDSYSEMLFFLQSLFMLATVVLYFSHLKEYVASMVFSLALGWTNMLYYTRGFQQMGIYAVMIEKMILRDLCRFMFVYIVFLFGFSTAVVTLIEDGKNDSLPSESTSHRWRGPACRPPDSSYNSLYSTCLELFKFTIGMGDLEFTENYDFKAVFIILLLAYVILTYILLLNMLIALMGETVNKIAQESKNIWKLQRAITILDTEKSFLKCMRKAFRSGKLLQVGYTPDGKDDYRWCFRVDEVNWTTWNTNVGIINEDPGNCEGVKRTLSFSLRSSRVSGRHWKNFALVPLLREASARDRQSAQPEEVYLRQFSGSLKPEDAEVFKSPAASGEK

Compound | activity change, positive = potentiation [%] | Potency
Cc1sc2ncn(CC(=O)Nc3cccc(S(N)(=O)=O)c3)c(=O)c2c1-c1ccccc1 | -4.7 | 
N#Cc1ccccc1N1CCN(C(=O)c2ccc(NC(=O)c3ccc(Br)o3)cc2)CC1 | -2.51 | 
CCc1ccc(NC(=O)C2CCCN(S(=O)(=O)c3c(C)[nH]c(=O)[nH]c3=O)C2)cc1 (stereo unspecified) | -5.4 | 
Cn1c(=O)c2c(-c3ccccc3F)c3c(nc2n(C)c1=O)-c1ccccc1C3O (stereo unspecified) | -24.5 | 
CC(C)(C)OC(=O)NCCCC[C@H](NC(=O)c1nc[nH]c1C(=O)NCc1ccc(CNC(=O)OC(C)(C)C)cc1)C(=O)OC(C)(C)C | 0.195 | 
CC(C)Oc1ccc(NC(=O)c2ccncc2)cc1 | -33.9 | 
COc1ccc(C(=O)Nc2ccc3ncccc3c2)cc1 | -33.5 | 
CC(=O)NCC(=O)N(Cc1ccco1)C1(C(=O)NC2CCCC2)CCCCC1 | 2.18 | 
O=C(O)c1sccc1S(=O)(=O)N1CCN(c2ccc(C(F)(F)F)cn2)CC1 | -3.75 | 
Cc1nc(Nc2cccc(Cl)c2)c2oc3ccccc3c2n1 | -38.3 | 
CCS(=O)(=O)C1=NN2C(=N)/C(=C\c3ccc(OCCOc4cccc(OC)c4)c(OC)c3)C(=O)N=C2S1 | -8.22 | 
COc1ccc(S(=O)(=O)N2CCCC2)cc1C(=O)O | -4.69 | 
CCN(CC)CCN(Cc1cc2cc(C)ccc2[nH]c1=O)C(=O)Nc1ccccc1OC | -7.28 | 
CS(=O)(=O)N1N=C(c2cccs2)CC1c1ccc(Cl)o1 (stereo unspecified) | 0.108 | 
O=C(CSc1nc(C2CC2)nc2ccccc12)N1CCCCC1 | -6.58 | 
COc1cc(C)nc(-c2csc(C)n2)n1 | 7.2 | 
Cc1cc(NC(=O)C(C)C)ncc1NC(=O)c1cccc(F)c1 | -6.46 | 
CC(C)(C)C(=O)NNC(=O)c1ccc(Oc2cc(Cl)cc(Cl)c2)o1 | 0.968 | 
COc1cc(OC)c(NC(=O)CCc2nc(-c3ccc(C)cc3)no2)cc1Cl | -4.21 | 
O=C(O/N=C1\CCS(=O)(=O)c2sccc21)c1c(F)cccc1F | 6.48 | 
COc1cccc(/C=C/C(=O)Nc2cccc(C(C)=O)c2)c1OC | -16.5 | 
COCCNC(=O)CSc1nc2ccccc2c(=O)n1CC1CCCO1 (stereo unspecified) | 0.611 | 

Compound | activity change, positive = potentiation [%] | Potency
Cc1ccc2c(c1)nnn2C1CCN(C(=O)NCc2ccccc2)CC1 | -31.2 | 
CSCCC(NC(=O)c1ccc(Cl)cc1)C(=O)NC(C)(C)C (stereo unspecified) | -9.12 | 
Cc1cccc(-n2c(=O)[nH]c3c(C(N)=O)nc(CC(C)C)nc32)c1 | 0.951 | 
Cc1cccc(NC(=S)NCC(c2cccnc2)N(C)C)c1C (stereo unspecified) | 5.7 | 
CN1CCN(S(=O)(=O)c2ccc(NC(=O)c3ccc(F)cc3)cc2)CC1 | -2.3 | 
COc1ccc(C(=O)Nc2ccc3ccccc3c2)cc1 | -32.9 | 
CCCCCC(=O)NC(NC(=S)N1CCOCC1)C(Cl)(Cl)Cl (stereo unspecified) | -38.2 | 
CCN1C(=O)[C@@H]2[C@H](C1=O)[C@@H]1C(=O)Nc3ccccc3C(=O)N1[C@@H]2c1ccc(Br)cc1 | 2.73 | 
Cc1nc(C(F)(F)F)ccc1C(=O)Nc1ccc(C(F)(F)F)cn1 | -36.1 | 
CCNC(=O)NC(=O)C(C)OC(=O)c1cccn1C (stereo unspecified) | -7.78 | 
O=C(O)c1ccc(NC(=O)c2ccccc2Br)c(NC(=O)c2ccccc2Br)c1 | -9.56 | 
CCOC(=O)[C@H]1[C@H]2COc3ccc(Cl)cc3[C@@H]2N2C(=O)c3ccc(C)cc3NC(=O)[C@@]12C | -38.4 | 
CCOC(=O)c1c(C)c(C(=O)NCC2CCCO2)c(C)n1C (stereo unspecified) | -7.81 | 
CC(C)C[C@H](NC(=O)c1nc[nH]c1C(=O)N1CCC(C)CC1)C(=O)OCc1ccccc1 | -10.6 | 
O=C(O)c1ccc(Br)cn1 | -5.55 | 
O=C(CSc1nc2ccccc2[nH]1)c1ccccc1F | 3.85 | 
COc1ccc(C(=O)N(C)C2CCCN(Cc3ccccc3F)C2)cc1OC (stereo unspecified) | -1.05 | 
COCCNC(=O)c1cccc(OC2CCN(Cc3cccc(C(C)=O)c3)CC2)c1 | -4.75 | 
Cc1cccc(NCc2cc(Cl)cc(Cl)c2O)n1 | -19.8 | 
CC(=O)CC(C)(C)S(=O)(=O)c1ccc(NC(C)=O)cc1 | -0.365 | 
COc1ccc([C@@H]2CC=C(C(=O)O)[C@H](c3cccc(Cl)c3)N2S(=O)(=O)c2ccc(Cl)cc2)cc1 | -6.72 | 
Cc1ccc(OCC(=O)c2c[nH]c3ccccc23)c([N+](=O)[O-])n1 | -9.4 | 

Compound | activity change, positive = potentiation [%] | Potency
COc1ccc2c(c1)C(c1ccc(Cl)cc1)NC(=O)C2 (stereo unspecified) | -5.08 | 
NC(=O)c1ccc(-n2nnnc2Oc2ccccc2C(=O)N2CCOCC2)cc1 | 1.65 | 
Nn1c(Cc2ccccc2)nc2cc(Cl)ccc2c1=O | -8.59 | 
CCOC(=O)/C=C1\CN(CCC(C)C)S(=O)(=O)c2ccccc21 | -8.51 | 
O=[N+]([O-])C1C(c2ccccc2)=NOC1c1ccccc1O (stereo unspecified) | -9.52 | 
O=C(N/N=C/c1cccnc1)c1ccc2c(c1)OCO2 | -7.94 | 
O=C(Cc1cccs1)Nc1cccc(-c2ccc3nncn3n2)c1 | 6.87 | 
COc1ccccc1Nc1ncnc2c1cnn2-c1cccc(C)c1 | -37.7 | 
Cc1ccccc1C(=O)Nc1nnc(-c2ccc(C(C)(C)C)cc2)s1 | -7.15 | 
CC(=O)N1CCN(c2ccc(NC(=O)C(c3ccccc3)c3ccccc3)cc2)CC1 | -5.18 | 
Cc1nc([N+](=O)[O-])c(C(=O)OCc2ccccc2)n1C | -4.18 | 
CCOc1ccc(NS(=O)(=O)c2ccc(OCC(=O)NCCCOC)cc2)cc1 | 2.17 | 
Cc1ccc2c(c1)[C@H]1[C@H](CO2)[C@H](c2ccccc2)[C@]2(C)C(=O)Nc3cc(Cl)ccc3C(=O)N12 | 3 | 
COc1ccc(C(=O)NC(CC(C)C)C(=O)O)cc1OC (stereo unspecified) | 3.51 | 
CCC(=O)Nc1cccc(NC(=O)c2ccc3c(c2)OCCO3)c1 | -9.67 | 
Cn1ncc([N+](=O)[O-])c1C(=O)Nc1ccccc1 | -1.33 | 
CC(=O)Nc1cc(-c2ccccc2)ccc1O | -32.7 | 
Cc1c(Cl)ccc2sc(NC(=O)c3ccco3)nc12 | -36 | 
Cc1nn(C)c(C(=O)Nc2ccc(S(=O)(=O)NC34CC5CC(CC(C5)C3)C4)cc2)c1Br | -0.96 | 
O=C(Cn1c(NCCCO)nc2ccccc21)c1ccc(Cl)cc1 | -7.03 | 
Cn1nc(CC(=O)Nc2ccc3c(c2)OCCO3)c2ccccc2c1=O | 4.52 | 
CC1CC(C)CN(C(=O)c2cc(S(=O)(=O)N3CCCCC3)ccc2Cl)C1 (stereo unspecified) | -37.9 | 

Compound | activity change, positive = potentiation [%] | Potency
CC(=O)c1ccc(Nc2ncnc3c2oc2ccccc23)cc1 | -38.7 | 
Cn1c(=O)c2ccccc2n(CC(=O)Nc2ccc3c(c2)OCCO3)c1=O | -4.73 | 
COc1ccc(CCNC(=O)c2noc3c2CCCC3)cc1OC | -9.36 | 
CN(Cc1ccccc1Cl)C(=O)c1cc2ccccc2o1 | -15 | 
COC(=O)CCC(=O)OC1(C)C(=O)C=C2C=C(C3CC3)N(c3ccccc3)C=C2C1=O (stereo unspecified) | -6.19 | 
Cc1cc(C)c(NS(=O)(=O)c2ccc(NC(=O)CCC(=O)O)cc2)c(C)c1 | -6.46 | 
CSCCCN1CC[C@@H](N2CCN(c3ccccc3F)CC2)[C@H](O)C1 | 12.5 | 
COC(=O)[C@H](C)NC(=O)c1cc2c(cn1)[nH]c1ccccc12 | 11 | 
NNC(=O)C1COc2cc3ccccc3cc2O1 (stereo unspecified) | -31.3 | 
CCc1ccc(NC(=O)c2ccc(S(=O)(=O)NCc3cccnc3)cc2)cc1 | -35.4 | 
CCN(CC)S(=O)(=O)c1ccc(/C=C/C(=O)Nc2cccc(F)c2)cc1 | -36.7 | 
COCCNC(=O)CCc1c(C)nc2c(c(C)nn2-c2ccc(C)cc2)c1C | -38.5 | 
Cc1cc(C)c(C#N)c(Cl)n1 | -10.6 | 
CC(C)NC(=O)C1CC=CCC1C(=O)O (stereo unspecified) | -2.64 | 
Cc1cccc(C)c1OCC(=O)Nc1cccc(S(=O)(=O)N2CCCC2)c1 | -3.66 | 
Cc1oc(-c2cccs2)nc1CS(=O)CC(=O)NCCc1ccccc1 (stereo unspecified) | -3.43 | 
COc1cccc(CNC(=S)Nc2cccc(Cl)c2C)c1 | -38.9 | 
COc1ccc(CNC(=O)CCSc2ccc(F)cc2)cc1OC | -34.4 | 
O=C(Cc1nc2ccccc2[nH]1)c1ccc(Cl)cc1 | 3.7 | 
Cc1cccnc1NC(N)=S | -7.17 | 
O=[N+]([O-])c1ccc(O)c(/C=N/Nc2ccccc2[N+](=O)[O-])c1 | 8.79 | 
Cc1c(N=c2scc(-c3ccccc3)n2C)c(=O)n(-c2ccccc2)n1C | 4.71 | 

Compound | activity change, positive = potentiation [%] | Potency
CC1CCN(C(=O)c2cc(-c3ccc4c(c3)OCO4)on2)CC1 | -36.7 | 
CCCCC(=O)Nc1ccc(C(=O)Nc2ccc(S(=O)(=O)N3CCCC3)cc2)cc1 | -8.84 | 
COc1ccc(NC(=O)c2ccc(Br)c(S(=O)(=O)N3CCOCC3)c2)cc1 | -24.8 | 
CC(=O)c1cc(-c2ccc(F)cc2)n(CCC(=O)Nc2cccnc2)c1C | -38.3 | 
CCc1ccc(/C=C2/SC(N3CCOCC3)=NC2=O)cc1 | -37.3 | 
Cc1cc(C)cc(Oc2nc3ccccn3c(=O)c2/C=C(\C#N)C(=O)NC2CCS(=O)(=O)C2)c1 (stereo unspecified) | -10.1 | 
Cc1cc(NS(=O)(=O)c2ccc(NC(=O)COc3ccc(Cl)cc3)cc2)no1 | -10.6 | 
O=C(/C=C/c1cccc2ccccc12)N1CCOCC1 | -31.4 | 
COc1ccc(C(C#N)c2cnccn2)cc1OC (stereo unspecified) | 4.57 | 
COc1ccc(-[n+]2c(C)cc(/C=C3\Sc4ccccc4N3C)cc2C)cc1 |  | 5.7 µM (active)
Cn1cccc1C(=O)NC(=O)COC(=O)c1cc([N+](=O)[O-])ccc1Cl | 8.04 | 
CCn1c(Cc2c(C)[nH]c3ccccc23)nnc1SCC(=O)NCc1ccccc1 | 12.1 | 
COc1ccc(CNC(=S)Nc2cccc(F)c2)cc1 | -32.8 | 
COc1cc2[nH]c(C(=O)Nc3ccc(F)cc3)cc2c(OC)c1OC | -38.3 | 
CC(=O)Nc1cccc(NC(C)=O)n1 | -5.38 | 
N#C/C(=N\Nc1ccc([N+](=O)[O-])cc1)C(=N)N1CCOCC1 | -13.4 | 
Cc1ccc(/C=C2\CCC3=C2OC(N)=C(C#N)C3c2ccc(C)cc2)cc1 (stereo unspecified) |  | 8.05 µM (active)
CS(=O)(=O)Nc1nc2ccccc2[nH]1 | -7.67 | 
